Experiments:
Details in all cases: concentration: 1 μM,replicates: in singlicate; n = 1
[1] = system: MAPKAPK5
[2] = system: MARK1
[3] = system: MARK2
[4] = system: MARK3
[5] = system: MARK4
[6] = system: MAST1
[7] = system: T1, MEK1
T1 construct: gene MAP2K1

[8] = system: T2, MEK2
T2 construct: gene MAP2K2

[9] = system: T3, MEK3
T3 construct: gene MAP2K3

[10] = system: T4, MEK4
T4 construct: gene MAP2K4

[11] = system: T5, MEK5
T5 construct: gene MAP2K5

[12] = system: T6, MEK6
T6 construct: gene MAP2K6

[13] = system: MELK
[14] = system: MERTK
[15] = system: MET
[16] = system: T7, MINK
T7 construct: gene MINK1

[17] = system: MKK7
[18] = system: MKNK1
[19] = system: MKNK2
[20] = system: T8, MLCK
T8 construct: gene MYLK3
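Note: KINOMEscan kinase panel screen.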

Structure (SMILES)	%Inh [1]	%Inh [2]	%Inh [3]	%Inh [4]	%Inh [5]	%Inh [6]	%Inh [7]	%Inh [8]	%Inh [9]	%Inh [10]	%Inh [11]	%Inh [12]	%Inh [13]	%Inh [14]	%Inh [15]	%Inh [16]	%Inh [17]	%Inh [18]	%Inh [19]	%Inh [20]
Cl.c1ccc(Oc2ccc(Nc3ccnc4cc(-c5ccc(CN6CCNCC6)o5)ccc34)cc2)nc1 [GW567142]	0%	0%	0%	39%	0%	0%	87%	90.9%	0%	19%	99.9%	16%	0%	0%	0%	27%	11%	0%	42%	4%
CCn1c(-c2nonc2N)nc2cncc(CNC3CCNCC3)c21.Cl [SB-747651]	0%	0%	0%	2%	0%	21%	0%	1%	16%	40%	32%	0%	37%	0%	2%	0%	0%	0%	17%	0%
CCN1CCN(CCCC(=O)Nc2n[nH]c3nc(-c4ccc(O)cc4)c(Br)cc23)CC1 [SB-731579]	0%	35%	20%	0%	14%	65%	0%	0%	15%	0%	42%	0%	0%	2%	0%	0%	0%	46%	46%	39%
CCn1c(-c2nonc2N)nc2cncc(Br)c21 [SB-738004]	0%	0%	21%	0%	6%	53%	22%	29%	49%	0%	74%	10%	35%	0%	0%	29%	22%	10%	81%	28%
Cl.Nc1n[nH]c2cc(-c3ccccn3)ccc12 [GSK2189892]	0%	0%	0%	10%	0%	0%	2%	0%	0%	5%	45%	0%	2%	0%	0%	0%	0%	0%	32%	0%
CC(=O)Nc1ccc(-c2cc3ncnc(SCC(=O)O)c3s2)cc1	0%	0%	17%	0%	2%	0%	0%	0%	6%	18%	17%	20%	0%	0%	0%	25%	0%	0%	0%	40%
Cc1ccc(C(=O)Nc2ccc(Oc3ccc4nc(NC(=O)C5CC5)cn4c3)c(F)c2)c(=O)n1-c1ccccc1	0%	0%	0%	32%	15%	31%	0%	29%	0%	0%	98.9%	0%	37%	99.2%	–	0%	0%	88%	94.2%	0%
CCNCC(Cc1ccccc1)NC(=O)c1cc(Br)c(-c2ccnc3[nH]ccc23)s1.Cl.Cl (stereo not drawn) [GSK1383280]	0%	12%	72%	69%	0%	0%	0%	0%	89%	57%	55%	21%	97.5%	34%	6%	64%	35%	0%	94.3%	17%
Cc1nnc(-c2ccc3occ(-c4ccc(S(C)=O)cc4)c3n2)o1 (stereo not drawn)	0%	0%	0%	0%	0%	0%	0%	0%	0%	0%	0%	0%	0%	0%	0%	0%	0%	0%	0%	0%
Cc1ccc(Nc2ccnc(Nc3ccc4c(c3)CS(=O)(=O)C4)n2)cc1O.Cl [GW579362]	0%	0%	17%	0%	5%	0%	84%	62%	92%	90.9%	99.8%	46%	0%	99.5%	80%	64%	0%	43%	94.5%	0%
COc1cccc(CNC(=O)NC2CCN(c3ccnc(Nc4cc(OC)c(OC)c(OC)c4)n3)C2)c1 (stereo not drawn) [GSK1379765]	0%	0%	0%	0%	1%	0%	17%	5%	15%	25%	99.9%	0%	15%	17%	26%	12%	0%	21%	39%	6%
Cn1ccc2ncnc(Oc3ccc(NC(=O)Nc4cnn(C(C)(C)C)c4)c(Cl)c3)c21	0%	10%	6%	0%	16%	0%	0%	15%	3%	0%	18%	0%	16%	65%	35%	70%	0%	4%	78%	0%
Cc1n[nH]c2cc(Nc3ccnc(Nc4cccc(CN5CCOCC5)c4)n3)ccc12 [GW682569]	0%	4%	9%	0%	0%	16%	14%	0%	11%	16%	98.6%	0%	0%	85%	14%	22%	0%	23%	67%	0%
CC(=O)c1c(-c2ccncc2)[nH]c(-c2ccncc2)c1C [GW493036]	0%	0%	0%	10%	0%	36%	0%	0%	0%	40%	2%	0%	0%	0%	11%	29%	0%	14%	46%	0%
